# In PubChem BioAssay AID2409 (Southern Research Specialized Biocontainment Screening …, 2010):
# Potency and affinity values are given separately. Calls of active or inactive are those of the source. Entries that show only a call come without a potency. The rule behind the calls is not given here.
# Test: Venezuelan equine encephalitis virus CPE inhibition in Vero cells, confirmatory stage (AID 2409)
# Conditions: VEEV-infected Vero cells; series mostly up to 66.6 µM
row,Compound,outcome
1,O=C(CSc1nc2cccc(F)c2c(=O)n1-c1ccccc1)Nc1ccc2c(c1)CCC2,inactive
2,O=C(CSc1nc2cccc(I)c2c(=O)n1-c1ccccc1)Nc1ccc2c(c1)CCC2,inactive
3,CCCN(C(=O)c1ccccc1Cl)c1nc(-c2ccc(OC)cc2)cs1,inactive
4,COc1ccc(-c2csc(N(Cc3ccccc3)C(=O)c3ccccc3Cl)n2)cc1,inactive
5,Cc1cc(OC(=O)c2c(F)cccc2F)n(Cc2ccccc2)n1,inactive
6,O=[N+]([O-])c1ccc2c(c1)C(O)N1CCCC1=N2 (stereo not drawn),inactive
7,O=c1c2cc(I)ccc2nc2n1CCC2,inactive
8,O=C(CSc1nc2ccccc2c(=O)n1-c1ccccc1)Nc1ccc2c(c1)CCC2,inactive
9,COc1ccc(-c2csc(N(C)C(=O)c3ccccc3Cl)n2)cc1,inactive
10,O=c1c2cc(Br)ccc2nc2n1CC/C2=C/c1ccccc1,inactive
11,O=C(CSc1nc2ccccc2c(=O)n1-c1ccc(F)cc1)Nc1ccc2c(c1)OCCO2,inactive
12,O=C(CSc1nc2ccccc2c(=O)n1-c1ccc(F)cc1F)Nc1ccc(N2CCOCC2)cc1,inactive
13,O=c1c2cc(Cl)cc(Cl)c2nc2n1CCC2,inactive
14,O=C(CSc1nc2ccccc2c(=O)n1-c1ccc(F)cc1)Nc1cccc2ccccc12,inactive
15,Cc1cccc2nc3n(c(=O)c12)CCC3,inactive
16,O=c1c2cccc(Cl)c2nc2n1CCC2,inactive
17,O=C(CSc1nc2ccccc2c(=O)n1-c1ccc(F)c(Cl)c1)Nc1ccc2c(c1)CCC2,inactive
18,COc1ccccc1NC(=O)CSc1nc2ccccc2c(=O)n1-c1ccc(F)cc1,inactive
19,Cc1cccc2c(=O)n3c(nc12)CCC3,inactive

row,Compound,outcome
1,OC1c2c(F)cccc2N=C2CCCCN21 (stereo not drawn),inactive
2,O=C(CSc1nc2ccc(F)cc2c(=O)n1-c1ccccc1)Nc1ccc2c(c1)CCC2,inactive
3,Nc1ccc2nc3n(c(=O)c2c1)CCC3,inactive
4,O=C(CSc1nc2ccccc2c(=O)n1-c1ccc(F)cc1F)Nc1ccc2c(c1)CCC2,inactive
5,O=C(CSc1nc2ccccc2c(=O)n1-c1ccccc1F)Nc1ccc2c(c1)CCC2,inactive
6,O=C(CSc1nc2ccccc2c(=O)n1-c1ccc(F)cc1)Nc1ccc2c(c1)CCC2,inactive
7,OC1c2c(F)cccc2N=C2CCCN21 (stereo not drawn),inactive
8,COc1cccc(-n2c(SCC(=O)Nc3ccc4c(c3)CCC4)nc3ccccc3c2=O)c1,inactive
9,OC1c2cc(Br)ccc2N=C2CCCCN21 (stereo not drawn),inactive
10,CC(=O)Nc1ccc2nc3n(c(=O)c2c1)CCC3,inactive
11,CC1(O)c2cc(Br)ccc2N=C2CCCN21 (stereo not drawn),inactive
12,OC1c2c(F)cccc2N=C2CCCCCN21 (stereo not drawn),inactive
13,CC1CC(C)CN(C(=O)CSc2nc3ccccc3c(=O)n2-c2ccc(F)cc2)C1 (stereo not drawn),inactive
14,O=c1c2cc([N+](=O)[O-])ccc2nc2n1CCC2,inactive
15,OC1c2cc(Br)ccc2N=C2CCCCCN21 (stereo not drawn),inactive
16,Cc1ccc2nc3n(c(=O)c2c1)CCC3,inactive
17,O=c1c2c(F)cccc2nc2n1CCC2,inactive
18,O=C(CSc1nc2ccccc2c(=O)n1-c1ccc(Cl)c(Cl)c1)Nc1ccc2c(c1)CCC2,inactive
19,OC1c2cc(I)ccc2N=C2CCCN21 (stereo not drawn),inactive
